Measured values: PubChem BioAssay
Calls of active or inactive are those of the source. The rule behind the calls is not given here.

These molecules were tested against Pantothenate synthetase (Mycobacterium tuberculosis (strain ATCC 25618 / H37Rv)) (UniProt P9WIL5) (assay: Coupled enzyme confirmation of inhibitors against recombinant Mtb PanC (AID 375;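 note: 0% = full reaction with vehicle and 100% = no enzyme background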)). Conditions: coupled enzyme assay; at 10 µM, stronger effect = higher value.
Chain of Pantothenate synthetase (Mycobacterium tuberculosis (strain ATCC 25618 / H37Rv)) (P9WIL5 whole entry, looked up): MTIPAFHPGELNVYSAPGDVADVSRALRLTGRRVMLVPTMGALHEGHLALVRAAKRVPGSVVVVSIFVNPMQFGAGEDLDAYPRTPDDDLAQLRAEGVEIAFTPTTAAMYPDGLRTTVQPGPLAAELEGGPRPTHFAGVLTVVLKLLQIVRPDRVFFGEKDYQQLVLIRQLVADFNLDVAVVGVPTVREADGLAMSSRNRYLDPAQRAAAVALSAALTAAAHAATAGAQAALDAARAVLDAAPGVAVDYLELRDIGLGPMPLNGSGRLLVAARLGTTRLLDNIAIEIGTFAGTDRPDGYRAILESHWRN

Compound	inhibition
CC1(C)CC(=O)CC(C2(O)C(=O)N(Cc3ccccc3)c3ccccc32)O1 (stereo not given)	0% (inactive)
COc1cc(Br)cc(CN2CCN(C/C=C/c3ccccc3)CC2)c1O	0% (inactive)
O=C(Cn1c(C(=O)NCC2CCCO2)cc2sccc21)c1ccccc1 (stereo not given)	0% (inactive)
COc1ccc(NC(=O)N2CCC(O)(c3cccnc3)CC2)c(OC)c1	3% (inactive)
O=C(NCc1ccccn1)c1ccc2nc(-c3ccco3)c(-c3ccco3)nc2c1	1% (inactive)
Cc1nc2oc3c(NCc4ccccn4)ncnc3c2c2c1COC(C)(C)C2	0% (inactive)
CCOC(=O)C(NC(=O)c1ccccc1)(Nc1cc(C)on1)C(F)(F)F (stereo not given)	0% (inactive)
COc1ccc(NC(=O)c2cc(C(C)C)on2)c(OC)c1	0% (inactive)
CC(=O)C1=C(O)C(=O)N(Cc2ccco2)C1c1ccc2c(c1)OCO2 (stereo not given)	3% (inactive)
CCCC(=O)N(Cc1cc2ccccc2[nH]c1=O)c1ccccc1OC	2% (inactive)
CCOC(=O)N1CCN(C(=O)c2ccc3nc4cc(Cl)ccc4c(=O)n3c2)CC1	8% (inactive)
CSCCC(NS(=O)(=O)c1ccc2c(c1)oc(=O)n2C)C(=O)NC1CCCCC1 (stereo not given)	0% (inactive)
CCCc1cc(C(=O)Nc2sc3c(c2C#N)CCC3)no1	7% (inactive)
O=S(=O)(NCCc1ccncc1)c1cc(Br)ccc1F	0% (inactive)
CN1CCN(c2nc3c(c(=O)n(C)c(=O)n3C)n2Cc2cccc3ccccc23)CC1	0% (inactive)
O=C(CN1C(=O)COc2ccccc21)NCCN1CCc2ccccc2C1	7% (inactive)
CC(=O)C1=C(O)C(=O)N(Cc2cccnc2)C1c1ccccc1 (stereo not given)	3% (inactive)
CN1C(=O)C(O)(CC(=O)c2ccc3c(c2)OCO3)c2ccccc21 (stereo not given)	0% (inactive)
N#CC1=C(N)Oc2c(ccc3cccnc23)C1c1cccnc1 (stereo not given)	0% (inactive)
CC1(C)CC(=O)C2=C(C1)Nc1ccccc1N=C2	0% (inactive)

Compound	inhibition
COc1ccc(C2C=C(c3ccccc3)Nc3ncnn32)cc1 (stereo not given)	4% (inactive)
CCOc1ccccc1-n1c(SCC(=O)NCc2ccco2)nnc1-c1ccncc1	1% (inactive)
COc1ccc(OC)c(C(=O)c2coc3ccc(O)c(CN4CCOCC4)c23)c1	0% (inactive)
O=C(O)c1ccccc1Nc1cccc(C(F)(F)F)c1	2% (inactive)
CN/C=C1\C(=O)C(C)(C)Oc2ccc3ccc(=O)oc3c21	9% (inactive)
Cc1csc(SCCn2c(N3CCCC3)nc3c2c(=O)[nH]c(=O)n3C)n1	0% (inactive)
Cn1cccc1-c1cc(C(=O)O)[nH]n1	0% (inactive)
COc1ccc(OC)c(S(=O)(=O)N2c3ccccc3CC2C)c1 (stereo not given)	0% (inactive)
COc1ccc(N2CCN(CCNC(=O)CCS(=O)(=O)c3cccc4nsnc34)CC2)cc1	0% (inactive)
CCC(=O)N1CCc2cc(Br)cc(S(=O)(=O)CCC(=O)NCC3CCCO3)c21 (stereo not given)	0% (inactive)
COc1cc(Nc2cc(C)nc3ncnn23)cc(OC)c1OC	0% (inactive)
COc1cccc(OC)c1C(=O)N1CCN(S(=O)(=O)c2ccc(C)cc2)CC1	1% (inactive)
CC(C)Cn1c(CN2CCN(c3ccccc3F)CC2)nc2c1c(=O)[nH]c(=O)n2C	0% (inactive)
CCOc1ccccc1NC(=O)CC1Nc2cc(C)c(C)cc2NC1=O (stereo not given)	0% (inactive)
O=C(c1cccnc1NCc1ccccc1)N1CCOCC1	0% (inactive)
Cc1cccn2cc(-c3ccccc3)nc12	0% (inactive)
COC(=O)CSC1=NS(=O)(=O)c2ccccc21	0% (inactive)
Cc1cc(C(=O)NCCN2CCCCC2C)n(-c2ccccc2)n1 (stereo not given)	0% (inactive)
CCOC(=O)N1CCN(C(=O)CSc2ncnc3ccccc23)CC1	0% (inactive)
CC(=O)c1cccc(NC(=O)N2C3CCC2CC(O)(c2cccnc2)C3)c1 (stereo not given)	0% (inactive)
